# Hit rate of the full screen: of about 5,500 compounds, about 2,000 (36%) were called active. Another 18% or so got no clear call; they are omitted. Some of the results follow. Values without a mark were called inactive. No stated cut-off is given here; in the data, active means normalized growth mostly below about 0.91 (no sharp cut-off); inconclusive means no clear call, values can overlap the other calls; inactive means mostly above about 0.92.
# Test: chemical genetic growth profiling, strain panel (AID 1159580);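 further: tested at 20 µM; growth read once vehicle control cultures reached saturation at 30 °C; 1 = growth at the plate median or of vehicle wells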
# Conditions: S. cerevisiae deletion strains, growth OD
smiles,measurement,setting,value
c1ccc(N=Nc2ccc(Nc3ccccc3)cc2)cc1,normalized growth,"locus YAL013W, strain DEP1, stronger effect = lower value",0.916 (active)
same,normalized growth,"locus YBR229C, strain ROT2, stronger effect = lower value",0.823 (active)
same,normalized growth,"locus YCL061C, strain MRC1, stronger effect = lower value",0.89 (active)
same,normalized growth,"locus YDL101C, strain DUN1, stronger effect = lower value",0.977
same,normalized growth,"locus YDL134C, strain PPH21, stronger effect = lower value",0.825 (active)
same,normalized growth,"locus YDR150W, strain NUM1, stronger effect = lower value",0.906
same,normalized growth,"locus YEL061C, strain CIN8, stronger effect = lower value",0.74 (active)
same,normalized growth,"locus YGR078C, strain PAC10, stronger effect = lower value",0.897 (active)
same,normalized growth,"locus YGR229C, strain SMI1, stronger effect = lower value",0.984
same,normalized growth,"locus YHR030C, strain SLT2, stronger effect = lower value",0.57 (active)
same,normalized growth,"locus YHR087W, strain rtc3, stronger effect = lower value",0.751 (active)
same,normalized growth,"locus YJR043C, strain POL32, stronger effect = lower value",0.91 (active)
same,normalized growth,"locus YJR075W, strain HOC1, stronger effect = lower value",0.754 (active)
same,normalized growth,"locus YLR039C, strain RIC1, stronger effect = lower value",0.425 (active)
same,normalized growth,"locus YLR058C, strain SHM2 (second series), stronger effect = lower value",0.964
same,normalized growth,"locus YLR085C, strain ARP6, stronger effect = lower value",0.389 (active)
same,normalized growth,"locus YLR262C, strain YPT6, stronger effect = lower value",0.37 (active)
same,normalized growth,"locus YML094W, strain GIM5, stronger effect = lower value",0.812 (active)
same,normalized growth,"locus YMR219W, strain ESC1, stronger effect = lower value",0.92 (active)
same,normalized growth,"locus YMR263W, strain SAP30, stronger effect = lower value",0.9 (active)
same,normalized growth,"locus YMR307W, strain GAS1, stronger effect = lower value",0.405 (active)
same,normalized growth,"locus YNL128W, strain TEP1, stronger effect = lower value",0.913 (active)
same,normalized growth,"locus YNL153C, strain GIM3, stronger effect = lower value",0.914 (active)
same,normalized growth,"locus YNL298W, strain CLA4 (second series), stronger effect = lower value",0.79 (active)
same,normalized growth,"locus YNL322C, strain KRE1, stronger effect = lower value",1
same,normalized growth,"locus YNR030W, strain Alg12, stronger effect = lower value",0.737 (active)
same,normalized growth,"locus YPL055C, strain LGE1, stronger effect = lower value",0.626 (active)
same,normalized growth,"locus YPL241C, strain CIN2, stronger effect = lower value",0.75 (active)
same,normalized growth,"locus YPR135W, strain CTF4, stronger effect = lower value",0.748
